Measured values from the supplement of paper PMC8728848.
This excerpt belongs to a sample that is enriched for the strongest signals.

Experiments:
Assay in all cases: glycan array binding signal (z-score within array); higher = stronger binding
Conditions in all cases: glycan notation: IUPAC condensed, linker removed
[1] = molecular target: Fuc(a1-2)Gal(b1-3)[Fuc(a1-4)]GlcNAc(b1-2)Man(a1-3)[Fuc(a1-2)Gal(b1-3)[Fuc(a1-4)]GlcNAc(b1-2)Man(a1-3)]Man(b1-4)GlcNAc(b1-4)GlcNAc
In short: (§1)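 Glycan array data were curated from 3228 arrays in the Consortium for Functional Glycomics database and kept only where the protein sequence was available. Glycan names were converted to IUPAC-condensed notation, and columns mapping to the same glycan were averaged. The binding signal is a within-array Z-score, averaged across arrays of the same protein sequence at different concentrations or buffers and across linkers. Negative Z-scores can be read as non-binding.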

[2] = molecular target: Fuc(a1-2)Gal(b1-3)[Fuc(a1-4)]GlcNAc(b1-2)Man(a1-6)[Fuc(a1-2)Gal(b1-3)[Fuc(a1-4)]GlcNAc(b1-2)Man(a1-3)]Man(b1-4)GlcNAc(b1-4)[Fuc(a1-6)]GlcNAc
In short: as §1

[3] = molecular target: Fuc(a1-2)Gal(b1-4)GlcNAc(b1-3)Gal(b1-4)GlcNAc(b1-3)Gal(b1-4)GlcNAc
In short: as §1

[4] = molecular target: Fuc(a1-2)Gal(b1-4)[Fuc(a1-3)]GlcNAc(b1-2)Man(a1-3)[Fuc(a1-2)Gal(b1-4)[Fuc(a1-3)]GlcNAc(b1-2)Man(a1-6)]Man(b1-4)GlcNAc(b1-4)[Fuc(a1-6)]GlcNAc
In short: as §1

[5] = molecular target: Fuc(a1-2)Gal(b1-4)[Fuc(a1-3)]GlcNAc(b1-3)Gal(b1-4)[Fuc(a1-3)]GlcNAc
In short: as §1

[6] = molecular target: Fuc(a1-2)Gal(b1-4)[Fuc(a1-3)]GlcNAc(b1-3)GalNAc
In short: as §1

[7] = molecular target: Fuc(a1-2)Gal6S(b1-3)GlcNAc6S
In short: as §1

[8] = molecular target: Fuc(a1-2)[Gal(a1-3)]Gal(b1-4)GlcNAc(b1-3)GalNAc
In short: as §1

[9] = molecular target: Fuc(a1-2)[Gal(a1-3)]Gal(b1-4)GlcNAc(b1-6)GalNAc
In short: as §1

[10] = molecular target: Fuc(a1-2)[GalNAc(a1-3)]Gal(b1-3)GlcNAc(b1-3)GalNAc
In short: as §1

[11] = molecular target: Fuc(a1-2)[GalNAc(a1-3)]Gal(b1-4)GlcNAc(b1-3)Gal(b1-4)GlcNAc
In short: as §1

[12] = molecular target: Fuc(a1-2)[GalNAc(a1-3)]Gal(b1-4)GlcNAc(b1-3)[Fuc(a1-2)[GalNAc(a1-3)]Gal(b1-4)GlcNAc(b1-6)]GalNAc
In short: as §1

[13] = molecular target: Fuc(b1-3)GlcNAc
In short: as §1

[14] = molecular target: Gal(a1-3)Gal(b1-3)GlcNAc
In short: as §1

[15] = molecular target: Gal(a1-3)Gal(b1-3)[Fuc(a1-4)]GlcNAc(b1-2)Man(a1-3)[Gal(a1-3)Gal(b1-3)[Fuc(a1-4)]GlcNAc(b1-2)Man(a1-6)]Man(b1-4)GlcNAc(b1-4)GlcNAc
In short: as §1

[16] = molecular target: Gal(a1-3)Gal(b1-4)GlcNAc
In short: as §1

[17] = molecular target: Gal(a1-4)Gal(b1-4)GlcNAc(b1-3)Gal(b1-4)Glc
In short: as §1

[18] = molecular target: Gal(b1-3)Gal(b1-4)GlcNAc(b1-2)Man(a1-3)[Gal(b1-3)Gal(b1-4)GlcNAc(b1-2)Man(a1-6)]Man(b1-4)GlcNAc(b1-4)GlcNAc
In short: as §1

[19] = molecular target: Gal(b1-3)GalNAc
In short: as §1

[20] = molecular target: Gal(b1-3)GalNAc(b1-3)Gal(a1-4)Gal(b1-4)Glc
In short: as §1

[21] = molecular target: Gal(b1-4)Glc6S
In short: as §1

[22] = molecular target: Gal(b1-4)GlcNAc(b1-2)[Gal(b1-4)GlcNAc(b1-4)]Man(a1-3)[GlcNAc(b1-4)][Gal(b1-4)GlcNAc(b1-2)Man(a1-6)]Man(b1-4)GlcNAc(b1-4)GlcNAc
In short: as §1

[23] = molecular target: Gal(b1-4)GlcNAc(b1-3)Gal(b1-4)GlcNAc(b1-2)[Gal(b1-4)GlcNAc(b1-3)Gal(b1-4)GlcNAc(b1-6)]Man(a1-6)[Gal(b1-4)GlcNAc(b1-3)Gal(b1-4)GlcNAc(b1-2)Man(a1-3)]Man(b1-4)GlcNAc(b1-4)[Fuc(a1-6)]GlcNAc
In short: as §1

[24] = molecular target: Gal(b1-4)GlcNAc(b1-3)Gal(b1-4)GlcNAc(b1-3)Gal(b1-4)GlcNAc(b1-2)[Gal(b1-4)GlcNAc(b1-3)Gal(b1-4)GlcNAc(b1-3)Gal(b1-4)GlcNAc(b1-6)]Man(a1-6)[Gal(b1-4)GlcNAc(b1-3)Gal(b1-4)GlcNAc(b1-3)Gal(b1-4)GlcNAc(b1-2)Man(a1-3)]Man(b1-4)GlcNAc(b1-4)[Fuc(a1-6)]GlcNAc
In short: as §1

[25] = molecular target: Gal(b1-4)GlcNAc(b1-3)Gal(b1-4)GlcNAc(b1-3)Gal(b1-4)GlcNAc(b1-3)Gal(b1-4)GlcNAc(b1-3)Gal(b1-4)GlcNAc(b1-2)Man(a1-3)[Gal(b1-4)GlcNAc(b1-3)Gal(b1-4)GlcNAc(b1-3)Gal(b1-4)GlcNAc(b1-3)Gal(b1-4)GlcNAc(b1-3)Gal(b1-4)GlcNAc(b1-2)Man(a1-6)]Man(b1-4)GlcNAc(b1-4)GlcNAc
In short: as §1

[26] = molecular target: Gal(b1-4)GlcNAc(b1-3)Gal(b1-4)GlcNAc(b1-6)[Gal(b1-3)]GalNAc
In short: as §1

[27] = molecular target: Gal3S(b1-3)GalNAc
In short: as §1

[28] = molecular target: Gal3S(b1-4)Glc6S
In short: as §1

[29] = molecular target: Gal3S(b1-4)[Fuc(a1-3)]GlcNAc
In short: as §1

[30] = molecular target: Gal4S(b1-4)GlcNAc
In short: as §1

B1: Gal 10 (Homo sapiens), Q05315 (protein)
chain: MSLLPVPYTEAASLSTGSTVTIKGRPLVCFLNEPYLQVDFHTEMKEESDIVFHFQVCFGRRVVMNSREYGAWKQQVESKNMPFQDGQEFELSISVLPDKYQVMVNGQSSYTFDHRIKPEAVKMVQVWRDISLTKFNVSYLKR
Q: With B1 as the binder, how does the “glycan array binding signal (z-score)” value [1] read?
A: Its value is 0.078.

Q: What about the “glycan array binding signal (z-score)” value [2] of the same binder?
A: The value was 0.81.

Q: What about the “glycan array binding signal (z-score)” value [3] of the same binder?
A: Its value is -0.692.

Q: What about the “glycan array binding signal (z-score)” value [4] of the same binder?
A: Its value is -0.642.

Q: What about the “glycan array binding signal (z-score)” value [5] of the same binder?
A: The value was -1.35.

Q: And the “glycan array binding signal (z-score)” value [6]?
A: The value was 2.13.

Q: What about the “glycan array binding signal (z-score)” value [7] of the same binder?
A: Its value is 0.571.

Q: What about the “glycan array binding signal (z-score)” value [8] of the same binder?
A: Its value is -0.339.

Q: What about the “glycan array binding signal (z-score)” value [9] of the same binder?
A: The value was 1.28.

Q: And the “glycan array binding signal (z-score)” value [10]?
A: The value was 0.64.

Q: And the “glycan array binding signal (z-score)” value [11]?
A: The value was -0.116.

Q: What about the “glycan array binding signal (z-score)” value [12] of the same binder?
A: The value was 3.88.

Q: What about the “glycan array binding signal (z-score)” value [13] of the same binder?
A: The value was 0.585.

Q: What about the “glycan array binding signal (z-score)” value [14] of the same binder?
A: The value was -0.317.

Q: What about the “glycan array binding signal (z-score)” value [15] of the same binder?
A: The value was 0.703.

Q: What about the “glycan array binding signal (z-score)” value [16] of the same binder?
A: Its value is 0.105.

Q: What about the “glycan array binding signal (z-score)” value [17] of the same binder?
A: Its value is -0.109.

Q: What about the “glycan array binding signal (z-score)” value [18] of the same binder?
A: The value was -0.754.

Q: And the “glycan array binding signal (z-score)” value [19]?
A: The value was 0.117.

Q: What about the “glycan array binding signal (z-score)” value [20] of the same binder?
A: Its value is -0.196.

Q: And the “glycan array binding signal (z-score)” value [21]?
A: The value was -0.347.

Q: And the “glycan array binding signal (z-score)” value [22]?
A: Its value is -0.708.

Q: And the “glycan array binding signal (z-score)” value [23]?
A: Its value is 2.23.

Q: What about the “glycan array binding signal (z-score)” value [24] of the same binder?
A: The value was 5.64.

Q: What about the “glycan array binding signal (z-score)” value [25] of the same binder?
A: The value was 3.23.

Q: What about the “glycan array binding signal (z-score)” value [26] of the same binder?
A: The value was 3.3.

Q: What about the “glycan array binding signal (z-score)” value [27] of the same binder?
A: The value was -0.157.

Q: What about the “glycan array binding signal (z-score)” value [28] of the same binder?
A: The value was 0.08.

Q: And the “glycan array binding signal (z-score)” value [29]?
A: Its value is -0.495.

Q: And the “glycan array binding signal (z-score)” value [30]?
A: Its value is -0.269.
